About 83,000 compounds went through this panel and 20% of them were active in at least one assay; those are over-represented in the sample as a whole.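 Single-dose data. Exposure time 48 hours. Values below 10 considered active.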 Unmarked numbers belong to inactive results. Calls of active or inactive are those of the source.
How the values were obtained:
Assay in all cases: NCI-60 one-dose screen, 48 h (100 = growth as untreated, 0 = no growth, -100 = all killed)
Conditions in all cases: 10 µM unless noted
[1] = system: RPMI-8226 leukemia
[2] = system: OVCAR-8 ovarian
[3] = system: OVCAR-5 ovarian
[4] = system: OVCAR-4 ovarian
[5] = system: SK-OV-3 ovarian
[6] = system: IGROV1 ovarian
[7] = system: OVCAR-3 ovarian
[8] = system: HS 578T breast
[9] = system: NCI/ADR-RES ovarian
[10] = system: T-47D breast

SMILES | growth [1] | growth [2] | growth [3] | growth [4] [%] | growth [5] | growth [6] | growth [7] | growth [8] | growth [9] | growth [10]
CSc1nnc(C2=CC(=O)c3ccccc3C2=O)n1-c1ccccc1 | 72.2% | 94.6% | 113% | 99.2 | 93.7% | 80.4% | 91.6% | 112% | 98% | 78.4%
Fc1ccc(-c2nnc(/C=C/c3cn(-c4ccccc4)nc3-c3ccccc3)o2)cc1 | 104% | 98.2% | 82.2% | 114 | 85.5% | 97.7% | 119% | 96.9% | 88.2% | 72.6%
O=C(Nc1ccccc1Cl)c1cnc2ccc(C3CCNCC3)cn12 | 108% | 65.5% | 30.8% | 101 | 40.3% | -50.5% (active) | 62.2% | 9.47% (active) | 90.5% | 51.8%
COc1ccc(CCN2CCCN3C2=Nc2ccccc2S3(=O)=O)cc1 | 29.9% | 36.2% | 43.4% | 54.1 | 48.6% | 50.8% | 6.69% (active) | 39.5% | 15.8% | 44.7%
O=C(Nc1nc(-c2ccc(Cl)cc2)cs1)c1cc(O)c(O)c(O)c1 | 17.1% | 15.5% | 62.6% | 27.8 | 43.4% | 15.7% | 40.1% | 61.9% | 13.6% | 25.4%
COc1ccc(C2=NNC(c3cc(Cc4ccc(O)c(C5CC(c6ccc(OC)cc6)=NN5)c4)ccc3O)C2)cc1 (stereo not given) | 26.9% | 28.8% | 112% | 58.3 | 93.9% | 35.5% | 68.6% | 43% | 33.7% | 50.3%
Clc1cc(Cl)c(OCC#CI)cc1Cl | 15.2% | 72.1% | 101% | 80 | 102% | 45.3% | -61.5% (active) | 103% | 83.6% | 1.86% (active)
O=C(/C=C/c1cccnc1)/C=C/c1cccnc1 | -61.1% (active) | -25.2% (active) | -21.7% (active) | 20.9 | 31% | -89.3% (active) | -40.9% (active) | -16% (active) | 32.2% | -2.05% (active)
COc1cc(/C=C/C(=O)Nc2cccnc2Nc2cc(OC)c(OC)c(OC)c2)cc(OC)c1OC | 66.9% | 84.1% | 99.3% | 92.7 | 112% | 112% | 114% | 96.6% | 83.5% | 100%
CN1C(=O)C(=Cc2cn(Cc3ccccc3)c3ccc(Br)cc23)C(=O)N(C)C1=O | 92.6% | 97.9% | 14% | 107 | 90.4% | 97.3% | 103% | 113% | 96.9% | 83.7%
COc1cccc(C2C(C#N)=C(N)Oc3cc(OC)ccc32)c1 (stereo not given) | 9.12% (active) | 3.88% (active) | 34.4% | 59.3 | 3.13% (active) | 10.9% | -28.9% (active) | 11.3% | 3.99% (active) | 55.8%
CCC1=C(c2ccc(OC)cc2)C(C)(C)Oc2c1ccc(O)c2CN1CCCC1 | 0.544% (active) | 58% | 68.3% | 60 | 73.9% | 51.4% | 54.7% | 59.3% | 39.1% | -41.2% (active)
